# Legend:
# [1] = biological target: Mast/stem cell growth factor receptor Kit (Homo sapiens) (UniProt P10721); conditions: at 1 µM
# [2] = biological target: Mast/stem cell growth factor receptor Kit (Homo sapiens) (UniProt P10721); conditions: at 10 µM
# [3] = biological target: Proto-oncogene tyrosine-protein kinase Src (Homo sapiens) (UniProt P12931); conditions: at 1 µM
# [4] = biological target: Proto-oncogene tyrosine-protein kinase Src (Homo sapiens) (UniProt P12931); conditions: at 10 µM
# [5] = biological target: Serine/threonine-protein kinase mTOR (Homo sapiens) (UniProt P42345); conditions: at 1 µM
# [6] = biological target: Serine/threonine-protein kinase mTOR (Homo sapiens) (UniProt P42345); conditions: at 10 µM
# [7] = biological target: Serine/threonine-protein kinase mTOR (Homo sapiens) (UniProt P42345); conditions: at 10 µM; remark: listed apart in the source
# [8] = biological target: Serine/threonine-protein kinase mTOR (Homo sapiens) (UniProt P42345); conditions: at 1 µM; remark: listed apart in the source
# Proto-oncogene tyrosine-protein kinase Src (Homo sapiens), sequence (P12931 2-536 limits assumed): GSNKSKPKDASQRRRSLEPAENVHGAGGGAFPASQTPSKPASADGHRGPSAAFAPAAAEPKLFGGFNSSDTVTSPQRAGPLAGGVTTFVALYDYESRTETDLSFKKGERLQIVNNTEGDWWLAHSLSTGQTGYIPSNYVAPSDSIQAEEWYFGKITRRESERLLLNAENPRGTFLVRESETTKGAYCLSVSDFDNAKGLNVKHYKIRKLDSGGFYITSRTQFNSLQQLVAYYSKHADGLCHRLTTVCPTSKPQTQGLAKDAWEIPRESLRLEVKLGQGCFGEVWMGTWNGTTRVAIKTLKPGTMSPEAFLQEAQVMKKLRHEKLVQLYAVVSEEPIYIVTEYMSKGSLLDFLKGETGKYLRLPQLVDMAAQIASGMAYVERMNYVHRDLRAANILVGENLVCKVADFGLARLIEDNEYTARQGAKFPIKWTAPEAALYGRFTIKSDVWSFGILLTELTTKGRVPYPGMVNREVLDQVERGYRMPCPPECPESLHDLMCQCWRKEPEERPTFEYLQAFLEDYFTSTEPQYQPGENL
# Mast/stem cell growth factor receptor Kit (Homo sapiens), sequence (P10721 whole entry): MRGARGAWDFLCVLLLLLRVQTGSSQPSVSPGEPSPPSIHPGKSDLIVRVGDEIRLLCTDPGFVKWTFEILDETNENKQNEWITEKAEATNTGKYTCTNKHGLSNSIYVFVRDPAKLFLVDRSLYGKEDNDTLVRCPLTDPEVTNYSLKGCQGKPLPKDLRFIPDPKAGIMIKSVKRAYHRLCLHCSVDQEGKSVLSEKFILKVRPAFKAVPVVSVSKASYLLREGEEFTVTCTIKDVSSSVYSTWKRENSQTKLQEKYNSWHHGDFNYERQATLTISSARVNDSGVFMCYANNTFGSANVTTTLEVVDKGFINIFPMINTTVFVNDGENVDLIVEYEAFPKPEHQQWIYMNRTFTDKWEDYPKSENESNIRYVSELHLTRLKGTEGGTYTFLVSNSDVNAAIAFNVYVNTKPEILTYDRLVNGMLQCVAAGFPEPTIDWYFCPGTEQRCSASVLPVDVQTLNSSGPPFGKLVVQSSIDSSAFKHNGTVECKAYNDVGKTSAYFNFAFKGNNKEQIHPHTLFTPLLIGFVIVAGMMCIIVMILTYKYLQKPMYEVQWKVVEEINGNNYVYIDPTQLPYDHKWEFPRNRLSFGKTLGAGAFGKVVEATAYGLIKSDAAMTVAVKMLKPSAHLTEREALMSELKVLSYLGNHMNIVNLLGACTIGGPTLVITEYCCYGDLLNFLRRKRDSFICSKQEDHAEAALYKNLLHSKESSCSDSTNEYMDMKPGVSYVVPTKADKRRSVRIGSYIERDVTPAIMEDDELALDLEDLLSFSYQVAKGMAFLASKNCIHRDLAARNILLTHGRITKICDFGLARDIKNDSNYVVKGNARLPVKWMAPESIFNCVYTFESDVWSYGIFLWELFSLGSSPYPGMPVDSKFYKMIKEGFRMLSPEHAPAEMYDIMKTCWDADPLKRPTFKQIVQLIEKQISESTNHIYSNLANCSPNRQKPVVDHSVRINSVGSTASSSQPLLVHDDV
SMILES,residual activity [1],residual activity [2],residual activity [3],residual activity [4],residual activity [5],residual activity [6],residual activity [7],residual activity [8]
c1ccc(-c2n[nH]c3c2oc2ccccc23)cc1,16%,1%,86%,90%,88%,85%,72%,
CN(C)c1ccc(/C=C2\C(=O)Nc3ccccc32)cc1,24%,4%,87%,85%,78%,101%,89%,78%
CN(C)CCCn1cc(C2=C(c3c[nH]c4ccccc34)C(=O)NC2=O)c2ccccc21,,,82%,,84%,,,83%
Nc1cccc(-c2cc3c(Oc4cccc(O)c4)ncnc3[nH]2)c1,20%,2%,6%,-3%,,83%,94%,122%
Cc1cc(Nc2nc(-c3ccccc3)nc3ccccc23)n[nH]1,23%,2%,14%,-2%,109%,,,128%
O=C(O)c1ccc2c3c1cccc3c(=O)n1c3ccccc3nc21,122%,119%,120%,95%,105%,59%,39%,98%
CCN(CC)C(=O)c1ccc(Nc2nc(OCC3CCCCC3)c3nc[nH]c3n2)cc1,33%,5%,62%,12%,,,55%,
COc1cccc(-c2cc(=O)c3ccccc3o2)c1N,114%,114%,113%,87%,92%,93%,51%,86%
CC(=O)c1ccc(N2CCOCC2)cc1O,,101%,86%,93%,,,,104%
N#CC(C#N)=C(N)/C(C#N)=C/c1ccc(O)cc1,,,83%,,,,61%,
N#Cc1cnc2cnc(NCc3cccnc3)cc2c1Nc1ccc(F)c(Cl)c1,,92%,56%,39%,89%,85%,96%,
Cc1ccc(S(=O)(=O)/C=C/C#N)cc1,100%,114%,114%,76%,95%,101%,82%,86%
O=C1NC(=O)c2cc(Nc3ccc(F)cc3)c(Nc3ccc(F)cc3)cc21,113%,99%,74%,51%,90%,85%,85%,73%
O=c1c2ccccc2[nH]c(=S)n1CCN1CCC(=C(c2ccc(F)cc2)c2ccc(F)cc2)CC1,106%,89%,85%,97%,78%,85%,69%,107%
c1ccc(-c2n[nH]cc2-c2ccnc3ccccc23)nc1,101%,107%,86%,90%,,,102%,85%
COc1cc2ncnc(Nc3ccc(NC(=O)c4ccccc4)cc3)c2cc1OC,,59%,83%,95%,88%,92%,75%,97%
COc1ccc(OC)c2c(=S)c3ccccc3[nH]c12,93%,93%,118%,93%,100%,84%,76%,119%
Cc1cncc2cccc(S(=O)(=O)N3CCCN(C(=O)CN)C[C@H]3C)c12,,,86%,96%,,,,
Cc1cccc(-c2[nH]c(C(C)(C)C)nc2-c2ccc3c(c2)OCO3)n1,,,91%,102%,,,,
Cn1nc2c3c(cccc31)C(=O)c1ccccc1-2,104%,95%,,93%,82%,84%,66%,
Cn1cnc2cc3c(Nc4cccc(Br)c4)ncnc3cc21,114%,92%,64%,32%,102%,105%,97%,104%
CC(C)n1cnc2/c(=N/c3cccc(Cl)c3)nc(NCCO)[nH]c21,108%,94%,54%,7%,114%,96%,101%,82%

# Source: ChEMBL document CHEMBL2218924, “A broad activity screen in support of a chemogenomic map for kinase signalling research and drug discovery” (Biochem J, 2013)
